The entries come from a sample that favours hits as a whole.
ClpP mod = qHTS Assay for Activators of ClpP. AID 651965, 2013. actives 1.9% (n = 340,000). purified B. subtilis ClpP, FRET peptide cleavage, 20 min. Potency, µM (series often up to 57.5 µM), for inactives: at the highest dose activity change, negative = active; active = well fitted falling curve with a large enough effect; inconclusive = small, poorly fitted or top-dose-only effect; inactive = no such curve, though single readings can be large or run the other way; also: potency is read from the fitted curve at half-maximal effect; the source files actives as falling curves though it sought activators and does not explain the sign; nearly all actives have a fitted effect of over 65% in size
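ClpP 10 microg/mL final, pH 8 Tris/KCl buffer with BSA, glycerol, Tween-20; compound pinned in; FRET-FV substrate; RT 20 min; Ex320/Em430; ΔFRET vs ADEP 5.8 microM, DMSO, no enzyme.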
Integrin act MD = qHTS for Activators of Integrin-Mediated Alleviation for Muscular Dystrophy; alpha7betagal myoblasts, beta-gal FDG fluorescence, 48 h; Potency, µM (highest dose often 38.3 µM), for inactives: at the top dose activation, actives largely listed as activators; actives 0.064% (n = 350,000);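 also: potency is read from the fitted curve at half-maximal effect; 100% = response of the positive control SU9516; nearly all actives have a fitted effect of over 60% in size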
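alpha7betagal+/- myoblasts (passage 13, 250/well) treated 48 h at 37C with compounds at 1:260 dilution of DMSO stock. Lysed, then beta-galactosidase activity read as FDG fluorescence (ex 480/em 540) after 30 min, with pre-read for autofluorescence.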
N370S GC = qHTS Assay for Inhibitors and Activators of N370S glucocerebrosidase as a Potential Chaperone Treatment of Gaucher Disease. Lysosomal acid glucosylceramidase (Homo sapiens), P04062. AID 2101, 2009. N370S GC spleen homogenate, 4MU-glucoside fluorescence. Potency, µM (series often up to 59.4 µM), for the others: at the highest dose activity change, negative = inhibition, usual class: inhibitors. actives 0.092% (n = 330,000);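 also: potency is read from the fitted curve at half-maximal effect; 0% = full enzyme activity and -100% = no enzyme basal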
Anesthetic bind = qHTS Assay for Identification of Novel General Anesthetics; apoferritin/1-aminoanthracene competitive binding, fluorescence; Potency, µM (doses to about 77.5 µM), without a hit: at the top dose activity change, negative = displacement, actives largely listed as inhibitors; actives 0.074% (n = 350,000); AID 485281, 2010; also: potency is read from the fitted curve at half-maximal effect; % is scaled to controls: 0 for no effect and ±100 for the full control effect; nearly all actives have a fitted effect of over 20% in size
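10 uM apoferritin + 50% sat. 1-AMA, PBS; cpd 10 min RT; Ex380/Em535 endpoint; normalized to free probe vs complex; 4-param Hill fit; propofol titration as pos. ctrl.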
GRP78 ERSR act = qHTS for Inducers of the Endoplasmic Reticulum Stress Response (ERSR) in Human Glioma: qHTS. Potency, µM, without a hit: at the highest dose activation, usual class: activators. AID 602332, 2012. actives 0.02% (n = 420,000). U87-MG GRP78 promoter luciferase reporter, 16 h; also: potency is read from the fitted curve at half-maximal effect; series mostly up to about 76 µM; % of control where 0% means no effect; nearly all actives have a fitted effect of over 35% in size
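ERSR induction read as luciferase luminescence (Bright-Glo, 10 min at room temperature) in stably transfected human U87-MG glioma cells exposed to compounds for 16 h, using GRP78 as sensor.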
CBFb RUNX1 block = qHTS Assay for Compounds Blocking the Interaction Between CBF-beta and RUNX1 for the Treatment of Acute Myeloid Leukemia | Runt-related transcription factor 1 (Homo sapiens) + Core-binding factor subunit beta … | AlphaScreen CBFb-His/RUNX1-biotin binding, biochemical | Potency, µM (series often up to 59.8 µM), for inactives: at the highest dose activity, negative = inhibition, usual class: inhibitors | 230,000 tested, under 10 active; also: % of control where 0% means no effect
Target sequence (Q01196 whole entry, looked up): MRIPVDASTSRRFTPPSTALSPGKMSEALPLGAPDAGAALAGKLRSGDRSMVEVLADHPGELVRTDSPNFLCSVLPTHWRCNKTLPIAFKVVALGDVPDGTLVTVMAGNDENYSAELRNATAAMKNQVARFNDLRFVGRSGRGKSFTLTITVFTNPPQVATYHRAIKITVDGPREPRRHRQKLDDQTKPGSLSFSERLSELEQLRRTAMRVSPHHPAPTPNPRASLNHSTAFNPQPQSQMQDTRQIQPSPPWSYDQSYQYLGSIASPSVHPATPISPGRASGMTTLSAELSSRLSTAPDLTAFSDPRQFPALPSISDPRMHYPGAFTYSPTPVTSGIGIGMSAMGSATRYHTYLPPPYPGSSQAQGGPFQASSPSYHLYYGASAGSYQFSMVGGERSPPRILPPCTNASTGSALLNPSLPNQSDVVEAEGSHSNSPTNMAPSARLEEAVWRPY
Target sequence (Q13951 whole entry, looked up): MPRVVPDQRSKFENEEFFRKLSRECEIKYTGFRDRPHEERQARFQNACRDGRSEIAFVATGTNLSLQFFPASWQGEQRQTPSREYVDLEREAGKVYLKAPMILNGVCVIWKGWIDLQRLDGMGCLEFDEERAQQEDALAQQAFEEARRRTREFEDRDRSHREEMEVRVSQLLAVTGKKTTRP
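CBF-beta (His) and RUNX1 (biotin), 30 nM each; 20 min preassociation; + compound, 15 min; + beads 50 ng each (Ni, streptavidin), 90 min; RT; AlphaScreen read.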
Numbers without * were called inactive; ? = inconclusive; . = no result given; [ ] = dose if it differs, or a comment. Unless noted, calls follow the shape of the dose curve; as a rule, active = well fitted curve in the direction sought with a large enough effect; inconclusive = small, poorly fitted or top-dose-only effect, or another doubt; inactive = no such curve, though single readings can be large; an effect the other way counts as inactive or inconclusive.

SMILES	ClpP mod	Integrin act MD	N370S GC	Anesthetic bind	GRP78 ERSR act	CBFb RUNX1 block
Cc1cc(C)cc(N(CC(=O)Nc2ccc(C(F)(F)F)cc2)S(=O)(=O)c2c(C)[nH]c(=O)[nH]c2=O)c1	-0.3%	7.7%	2.24µM*	?	?	.
CCCCN(C)Cc1cc(=O)oc2cc3c(cc12)CCCC3	14.1µM*	-11.8%	-4.9%	-10.4%	-0.8%	-0.6%
CSc1n[nH]c2nc3c(c(=O)n12)C1(CCCC1)Cc1ccccc1-3	28.2µM*	17.3%	18.5%	74.1%	-4.4%	1.1%
CCOC(=O)N1CCC(NC(=O)CC(NS(=O)(=O)c2ccc(Cl)cc2)c2ccco2)CC1 (stereo not drawn)	31.6µM*	16.4%	1.2%	-2.7%	-3.5%	5.3%
O=C(NCc1nnc2n1CCN(Cc1cc3c(cc1Cl)OCO3)CC2)C1CCOC1 (stereo not drawn)	.	.	.	.	-4.5%	.
N#CCCn1cc(/C=C2\NC(=S)N(c3ccccc3)C2=O)c(-c2ccc(-c3ccccc3)cc2)n1	.	-67.5%	-4.8%	-12.5%	10.9%	-14.9%
CO/N=C(/C(=O)N[C@@H]1C(=O)N2C(C(=O)O)=C(CSc3cnns3)CS[C@H]12)c1csc(N)n1	.	.	.	.	-2.4%	.
CCS(=O)(=O)c1ccc2oc(Nc3ccc(C(C)C)cc3)nc2c1	31.6µM*	-14.7%	-6.5%	-14.7%	-1.5%	-1.5%
COc1ccc(S(=O)(=O)N2CCN(Cc3ccccc3OC)CC2)cc1	1.2%	-16.8%	.	.	6.5%	.
CCC(C(=O)Nc1cc(-c2nc3cccnc3s2)ccc1C)c1ccccc1 (stereo not drawn)	35.5µM*	.	.	?	1.8%	.
COc1ccc(-c2cn3cc(Cl)ccc3n2)cc1OC	?	25.1%	-25.0%	-4.0%	4.9%	1.8%
CCc1nc(NCc2ccccc2)c(C#N)c2c1CCCC2	3.5%	18.7%	21.4%	-12.0%	0.9%	-1.9%
COc1cc(C2Nc3ccccc3-c3cc(C)nn32)ccc1O (stereo not drawn)	31.6µM*	.	.	?	-3.1%	.
COc1cc2ncnc(N3CCN(C(=O)Nc4ccc(Oc5ccccc5)cc4)CC3)c2cc1OC	-4.4%	.	.	.	-3.6%	.
CN(CC(=O)N1CCOCC1)S(=O)(=O)c1cc(Cl)ccc1Cl	.	0.0%	-12.7%	1.9%	-3.0%	.
CCOc1ccc2nc(N/C(N)=N/C(=S)Nc3ccc(C)c(C)c3)nc(C)c2c1	25.1µM*	0.8%	2.3%	-10.2%	-3.3%	-4.1%
Cc1ccc2oc(C(=O)Nc3cccc(-c4nc5ccccc5s4)c3)c(C)c2c1	?	.	.	-8.3%	-1.1%	.
Cc1sc2ncnc(Nc3ccc(O)cc3)c2c1C	.	12.2%	11.2µM*	-0.8%	0.7%	2.0%
Nc1nc(-c2ccccc2)c(N=Nc2ccccc2Cl)s1	-2.2%	-36.6%	10µM*	-16.4%	-8.3%	.
CCC(=O)N1CCN(c2nc(-c3ccccc3)c3c(c2C#N)CCCC3)CC1	31.6µM*	-7.7%	8.0%	-10.8%	-1.7%	22.7%
CC(=O)c1cc(C#N)c(NCc2ccccc2)nc1C	.	9.0%	-3.4%	-14.2%	0.1%	-1.6%
COCCOC(=O)N1CCN(/[N+]([O-])=N/Oc2ccc([N+](=O)[O-])cc2[N+](=O)[O-])CC1	.	.	.	.	-11.6%	.
COc1ccc(C2Nc3ccccc3C(=O)N2c2ccc(C)cc2)cc1Cn1nc(C)c([N+](=O)[O-])c1C (stereo not drawn)	-4.6%	-14.3%	-3.3%	-13.5%	2.7%	-7.3%
